Assay outcomes from PubChem BioAssay.
An excerpt weighted towards active compounds, which were near 10% of everything screened.
CtBP-E1A inh – CtBP/E1A binding inhibition. AID 651724. activity change, % (no concentration beside the values). AlphaScreen GST-E1A/His-CtBP binding, 1536-well; active compounds read low. actives 0.49% (n = 340,000); in the data active = activity change below about -65%; inconclusive = mostly about -30% to -63%
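AlphaScreen with 125 nM GST-E1A and 125 nM His-CtBP (5X stocks) in Tris pH 8.0, 300 mM NaCl, BSA, Tween 20, TCEP. Compounds preincubated 2 h at 37 deg C, then glutathione donor/nickel acceptor beads added for 1 h at 37 deg C in dark.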
BAZ2B inh – BAZ2B (human) inhibition; actives 4.4% (n = 360,000); AID 504333; AlphaScreen BAZ2B-H3K14Ac peptide displacement; Potency, µM (top dose mostly 114 µM), most hits filed as inhibitors; note: nearly all actives have a fitted effect of over 60% in size
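AlphaScreen luminescence quantifies BAZ2B engagement of H3K14Ac peptide; the protein and biotinylated peptide are both at 50 nM final, buffer PBS pH 7.4 with 0.01% Tween-20, all steps at room temperature.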
JMJD2A Tudor inh – blocks the human JMJD2A Tudor domain; AlphaScreen JMJD2A-Tudor / H3K4me3 peptide binding; Potency, µM (titrated, usually from 114 µM), hits mostly inhibitors; O75164; AID 504339; actives 4.4% (n = 390,000); note: nearly all actives have a fitted effect of over 50% in size
HP1b chromo inh – blocks HP1-beta chromodomain binding to methylated histone tails; P83916; AlphaScreen HP1-beta / biotin-H3K9me3 peptide binding; Potency, µM (top dose mostly 114 µM), hits mostly inhibitors; actives 0.56% (n = 390,000); AID 540317; note: nearly all actives have a fitted effect of over 70% in size
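AlphaScreen: HP1-beta (50 nM) preformed 30 min with biotin-H3(1-18)K9me3 peptide (50 nM) in PBS pH 7.4, 0.01% Tween-20. Compound added for 30 min at RT, then streptavidin donor/nickel chelate acceptor beads (10 ug/mL) for 30 min.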
G9a inh – G9a (human) methyltransferase inhibition; G9a H3K9 monomethylation, AlphaScreen, 2 h; Potency, µM (doses to about 102 µM), usual class: inhibitors; AID 504332; Q96KQ7; actives 8.8% (n = 350,000); note: nearly all actives have a fitted effect of over 75% in size
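Quantitative HTS format: methyltransferase activity on a biotin-tagged H3K9 peptide is measured by AlphaScreen, using a rabbit anti-monomethyl-H3K9 antibody with streptavidin donor and anti-IgG acceptor beads. Final levels are 20 nM enzyme, 500 nM peptide, 20 uM SAM; 2 h RT.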
Six1-Eya2 inh – Six1/Eya2 interaction inhibition | actives 0.56% (n = 360,000) | Q15475+O00167 | AID 651725 | activity change, % (concentration not given with the values) | AlphaScreen GST-Six1/His-Eya2 binding, biochemical; active compounds read low; in the data active = activity change below about -65%; inconclusive = mostly about -30% to -63%
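Six1/Eya2 binding was read as AlphaScreen signal after compounds were pinned into GST-Six1 plus His-tagged Eya2 (5X stock 250/500 nM) in pH 8.0 Tris/NaCl/TCEP buffer, beads added, then incubated 1 h, 37 C, dark.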
Of the large screens only hits and unclear results are named; the others gave an inactive call. Unless noted, calls come from the whole dose curve; as a rule, active = well fitted inhibition curve with a large enough effect; inconclusive = small, poorly fitted or top-dose-only effect; inactive = no such curve, though single readings can be large or run the other way.

CCN(CC(=O)Nc1ccccc1C(F)(F)F)C(=O)C1CCC1	none
CCc1ccc(N2C(=O)CC(c3ccc(F)cc3)C3=C2COC3=O)cc1 (centres undefined)	none (no result: CtBP-E1A inh, JMJD2A Tudor inh, HP1b chromo inh, Six1-Eya2 inh)
COc1ccc(Cl)cc1Nc1ccc2cc(S(=O)(=O)N3CCCCC3)ccc2n1	G9a inh 5µM (no result: CtBP-E1A inh, Six1-Eya2 inh)
Cc1cc(C)cc(NC(=O)Cn2nnc(C(=O)NCc3ccccc3Cl)c2N)c1	G9a inh 1.1µM
CC1CCCC(NC(=O)CN(C)S(=O)(=O)c2cccc3cccnc23)C1C (centres undefined)	none
COc1ccc(CNC(=O)COC(=O)C2CC2C)cc1OC (centres undefined)	G9a inh 14µM
O=C1CN(S(=O)(=O)c2cc(C(=O)O)ccc2Cl)c2ccccc2N1	JMJD2A Tudor inh inconclusive, G9a inh inconclusive
Cn1cc(P(=S)(N2CCOCC2)N2CCOCC2)cc1P(=O)(N1CCOCC1)N1CCOCC1	JMJD2A Tudor inh inconclusive, HP1b chromo inh inconclusive, G9a inh 10µM
COC(=O)c1sc(S(=O)(=O)Nc2c(C)nn(C)c2C)c(C(=O)OC)c1C	G9a inh 56µM
Nc1[nH]n2c(=O)cc(-c3ccccc3)nc2c1N=Nc1ccc(S(N)(=O)=O)cc1	BAZ2B inh inconclusive, JMJD2A Tudor inh inconclusive, G9a inh 35µM
O=c1oc2ccccc2n1CCn1c2ccccc2c2nc3ccccc3nc21	G9a inh 20µM
CCc1n[nH]c(=S)n1/N=C/c1ccccc1OCc1ccc(Cl)cc1	none (no result: G9a inh)
O=c1[nH]c2c(s1)C(c1ccco1)C1C3CCC(C3)C1S2 (centres undefined)	BAZ2B inh 50µM, JMJD2A Tudor inh inconclusive, G9a inh 7.9µM
Cc1ccc2nc(Cc3ccc(N)cc3)[nH]c2c1	BAZ2B inh 56µM
CN1CCC(OC(=O)c2cc3cc(Cl)cc(Cl)c3oc2=O)CC1	G9a inh inconclusive (no result: CtBP-E1A inh)
CN(C)c1ccc2c(c1)Sc1cc(N(C)C)ccc1N2C(=O)c1ccccc1	BAZ2B inh 8.91µM, JMJD2A Tudor inh 14.1µM, HP1b chromo inh 12.6µM, G9a inh 10µM, Six1-Eya2 inh inconclusive
CCC(=O)Nc1ccc(C(=O)NNC(=O)C2CCCCC2)cc1	G9a inh 45µM
COCCNC(=O)C1(C)CCCN(C(=O)c2ccco2)C1 (centres undefined)	none (no result: BAZ2B inh, JMJD2A Tudor inh, HP1b chromo inh, G9a inh)
Cc1[nH]c2ccccc2c1/C=N/Nc1ccccn1	BAZ2B inh 35µM, G9a inh inconclusive (no result: CtBP-E1A inh, JMJD2A Tudor inh, HP1b chromo inh, Six1-Eya2 inh)
CC(O)(CS(=O)(=O)Cc1ccccc1)c1ccc(Cl)cc1 (centres undefined)	none (no result: CtBP-E1A inh)
NC(=O)C(CC(=O)O)NC(=O)[C@@H]1CCOc2c(I)cc([N+](=O)[O-])cc2C(=O)N[C@@H](CO)C(=O)N[C@@H](Cc2ccc(O)cc2)C(=O)N1 (some centres undefined)	BAZ2B inh inconclusive, JMJD2A Tudor inh 50µM, G9a inh 22µM
CCN(CC)c1ccc(NC(=S)Nc2ccc(F)cc2)cc1	BAZ2B inh 22.4µM, JMJD2A Tudor inh 35.5µM, HP1b chromo inh 25.1µM, G9a inh 12.6µM, Six1-Eya2 inh inconclusive
CC(C)(C)OC(=O)NCc1nnc(-c2cc3ccccc3[nH]2)s1	none (no result: CtBP-E1A inh, BAZ2B inh, HP1b chromo inh, G9a inh, Six1-Eya2 inh)
CCOC(=O)c1sc(=S)n(-c2ccccc2)c1N	HP1b chromo inh inconclusive, G9a inh inconclusive
COc1ccc(C(=O)/C=C/c2cn(CC(O)CN3CCN(C)CC3)c3ccccc23)cc1OC (centres undefined)	none
Cc1nc2nc(C)c(CCC(=O)NCc3cccc(Cl)c3)c(C)n2n1	none (no result: CtBP-E1A inh, Six1-Eya2 inh)
Cc1ccc(/C=N/Nc2nncc(-c3ccccc3)n2)o1	none
O=C(NC(=S)NNC(=O)c1cc2ccccc2cc1O)c1ccco1	CtBP-E1A inh -93.9, JMJD2A Tudor inh 44.7µM, Six1-Eya2 inh -91.4 (no result: G9a inh)
CC1CCc2c(sc(NC(=O)Cn3nc(C(F)(F)F)c4c3CCCCC4)c2C#N)C1 (centres undefined)	G9a inh inconclusive
CC(NC(=O)c1cccc(S(=O)(=O)N(C)C)c1)C1CC2CCC1C2 (centres undefined)	none
Cc1ccc(OC2CCN(C(=O)[C@H]3O[C@@H](n4cnc5c(N)ncnc54)[C@H](O)[C@@H]3O)CC2)cc1	none (no result: BAZ2B inh, JMJD2A Tudor inh, HP1b chromo inh, G9a inh)
O=C(CSc1nnc(-c2ccccc2Cl)o1)N1CCCCC1	G9a inh inconclusive
CCOC(=O)/C(=N/Nc1ccc(C)cc1)S(=O)(=O)c1ccc(Cl)cc1	G9a inh 14µM
O=C(Nc1ccccc1C(=O)O)c1ccc(NC(=O)C2CC2)cc1	CtBP-E1A inh inconclusive, Six1-Eya2 inh -81 (no result: G9a inh)
Cn1cnnc1SCC(=O)Nc1ncc([N+](=O)[O-])s1	JMJD2A Tudor inh 28.2µM, HP1b chromo inh inconclusive (no result: BAZ2B inh, G9a inh)
Cn1c(=O)c2c(nc(N3CCCC3)n2C)n(C)c1=O	none
O=C1NC[C@@H](CCCCN2C[C@H](Cc3ccc(O)cc3)N(CCc3ccccc3)C(=O)C2=O)N(CCC2CCCCC2)C1=O	none (no result: BAZ2B inh, JMJD2A Tudor inh, HP1b chromo inh, G9a inh)
CC(=O)Nc1ccc(C(=O)NNC(=O)C2CC2)cc1	none (no result: G9a inh)
CCC/C=C(\CCC)C(NC(=O)c1ccc(C(=O)OC)cc1)c1ccc(C(=O)OC)cc1 (centres undefined)	none (no result: BAZ2B inh, G9a inh)
Cc1ccc(NC(=O)C(=O)C2C(=O)Nc3ccccc32)cc1 (centres undefined)	G9a inh inconclusive
O=C(NC(=S)N1CCN(c2ccccn2)CC1)c1ccccc1	G9a inh 40µM
CN(C)c1ccc(Cc2cc3c(O)ccc(O)c3cc(Cc3ccc(N(C)C)cc3)c2=O)cc1	JMJD2A Tudor inh 3.2µM, HP1b chromo inh inconclusive, Six1-Eya2 inh inconclusive (no result: BAZ2B inh, G9a inh)
S=c1[nH]nc(-c2ccncc2)n1/N=C/c1cn(-c2ccccc2)nc1-c1ccc(Cl)cc1	none
Cc1ccc(CN(Cc2ccco2)C(=O)c2ccc(Cl)cc2Cl)cc1	none (no result: CtBP-E1A inh, Six1-Eya2 inh)
Cc1nc(NC(=O)c2ccccc2)sc1-c1csc(Nc2ccc(F)cc2)n1	BAZ2B inh inconclusive, G9a inh 31.6µM (no result: CtBP-E1A inh, JMJD2A Tudor inh, HP1b chromo inh, Six1-Eya2 inh)
CC1CC2=C(NC(=S)NC2c2ccccc2F)/C(=C/c2ccccc2F)C1 (centres undefined)	BAZ2B inh inconclusive, JMJD2A Tudor inh inconclusive, G9a inh 18µM
O=C(COC(=O)COc1ccccc1)Nc1ncc([N+](=O)[O-])s1	JMJD2A Tudor inh 79.4µM, G9a inh inconclusive
CC(=O)Nc1ccc(C(=O)N/N=C/c2ccccc2OCc2ccccc2)cc1	JMJD2A Tudor inh inconclusive
COc1cc(C2CC(=O)c3c([nH]c(C(=O)OC4CCCCC4)c3C)C2)cc(OC)c1OC (centres undefined)	none (no result: CtBP-E1A inh, Six1-Eya2 inh)
Cc1ccc(C)c2nc3sc(C(=O)O)cc3cc12	G9a inh 39.8µM
